Results: ChEMBL document CHEMBL3988442, “University of Dundee, Small-Polar-MMV Screening Library” (2021)
Out of some 48,000 compounds screened, about 13,000 (27%) showed an effect of 50% or more. The list shows a part of the results.

What follows are molecules tested on Wolbachia pipientis (assay: Anti-Wolbachia Cell-Based Screen). Details: 5 µM.
Format: functional
Design: scale not given: in the data most compounds retested in dose-response had high values

Compound | Percent Effect [%]
CNC(=O)c1c(C)cccc1NCC(=O)Nc1cc(C)nn1C | -2.295
N#Cc1cccc(CNCCNC(=O)Cc2cccc(F)c2)c1 | 98.51
COc1ccccc1N1CCN(C(=O)c2ccoc2)CC1 | 4.438
Cc1nc(CN2CCn3cc(CNC(=O)C4CCC4)nc3C2)cs1.O=C(O)C(F)(F)F | -18.19
CC(=O)N1CCC(C(=O)N2CCC(=Cc3cccc(F)c3)CC2)CC1 | 0.4533
COCC(=O)N(C)Cc1nc(N2CCCC2)ncc1-c1ccncc1.Cl | 87.58
O=C(NCCN1CCOCC1)Nc1cc(F)ccc1-n1cccn1 | -8.933
Cl.O=C(NCc1ccc(F)cc1)N1CCN(CC(O)C2CC2)CC1 (stereo unspecified) | 111
O=C(CCN1CCc2[nH]nc(C(F)(F)F)c2C1)Nc1ccccc1 | -5.362
CSCc1noc(-c2nc3c([nH]2)CCCNC3=O)n1 | 14.73
Cc1cc(C)c2c(N3CCC(O)(Cn4ccnc4)CC3)ncnc2n1 | 6.34
CCN(C)c1ncnc2c1CCN(C(=O)NCc1cccnc1)CC2.O=C(O)C(F)(F)F | 18.48
CCN(CC1CCOC1)C(=O)CSCC(=O)Nc1ccc(C)cc1 (stereo unspecified) | 4.187
CNC(=O)[C@@H](c1ccccc1OC)N1CCC[C@H]1C(=O)NC1CC1.Cl | -3.931
CO[C@@H]1CCN(C(=O)Cc2ccsc2)[C@H]1Cc1cccnc1.O=C(O)C(F)(F)F | 94.83
CC(C)c1nc(CNc2ccc(N3CCC(CO)CC3)cn2)cs1 | 0.232
Cn1ncc2c(=O)[nH]c(CN3CCCc4cc(F)cc(F)c43)nc21 | -18.5
N[C@@H](Cc1c[nH]cn1)C(=O)N1CCC(Oc2ccc(F)cc2)CC1 | 142.9
COCc1nc2n(n1)CCCC2Nc1nc(C(C)C)ns1 (stereo unspecified) | -13.74
COc1cc(CN2CCC(NC(=O)c3cccn3C)C2)cc(OC)c1 (stereo unspecified) | -4.957
Cn1cc(CNC2CCc3c(ccc(=O)n3C)C2)cn1 (stereo unspecified) | 106.3
Cc1ccc(NC2CCN(C(=O)c3cscn3)CC2)nn1 | 107.8

Compound | Percent Effect [%]
O=C(O)C(F)(F)F.O=C(c1ccncc1)N1CCOC2(CCCN(c3nncs3)C2)C1 (stereo unspecified) | 123
CC(C)N(C)CC(=O)N1CCCC(n2ccnc2)C1 (stereo unspecified) | -10.62
COCCn1c(=O)n(Cc2ccc(Cl)s2)c2cc(C(=O)O)ccc21 | 5.462
COCC(=O)N(C)Cc1ccc(OCc2cccs2)cc1 | 1.693
CC(Cn1cncn1)Nc1ccc(-c2nccn2C)nn1 (stereo unspecified) | -4.731
CC1CN(C(=O)NCCCn2cncn2)CCO1 (stereo unspecified) | -6.452
Cc1n[nH]c(C2CN(C(=O)c3csnn3)CCO2)n1 (stereo unspecified) | -23.45
O=c1n(CCSCc2ccccc2Cl)nc2ccccn12 | 6.647
CCOC(=O)NC(CNC(=O)CCc1ccccn1)CC(C)C (stereo unspecified) | -10.22
CC(=O)N1CCCN(C(=O)NCc2ccccn2)CC1 | -1.258
CCNC(=O)N1CCC2(CC1)CCn1c(-c3cccc(OC)c3)cnc12 | -4.783
O=C1CC(c2ccc(C(=O)O)cc2)c2ncn(-c3cccc(Cl)c3)c2N1 (stereo unspecified) | -0.6524
O=C(O)C(F)(F)F.O=C1NC(c2ccccc2)=N[C@@]12CC[C@@H]1CN(CC3CC3)C[C@@H]12 | 1.711
O=C(c1cnnn1-c1ccccc1)N1CCCC(c2ccn[nH]2)C1 (stereo unspecified) | 106
CNc1nccc(C2CCCCN2Cc2cnn3cccnc23)n1 (stereo unspecified) | 117.1
Cc1nc(C)c(C(=O)N2CCCc3c(F)cccc32)o1 | -18.15
O=C(O)C(F)(F)F.O=C(O)C(F)(F)F.O=C(O)c1cc2c(nc1-c1ccsc1)CCN(C1CCOC1)CC2 (stereo unspecified) | -18.13
COCC(=O)NCc1nn(CCN2CCCC2)c(=O)c2ccccc12 | 112.1
CC(=O)N(C)CC(=O)NCC1(c2cccc(C)c2)CCCC1 | -4.333
O=C(CSCc1ccccn1)NCC1CCN(C2CC2)C1 (stereo unspecified) | 21.4
N[C@H]1CN(C(=O)Cc2cc(F)cc(Cl)c2)C[C@@H]1C1CC1 | -8.09
O=C(c1cc(Cl)c(Br)[nH]1)N1CCN(Cc2ccco2)CC1 | 4.507

Compound | Percent Effect [%]
Cc1ccccc1Oc1ncccc1CNC1CCC1 | -4.424
CCN1Cc2nc(OC)c(CNC(=O)CCC3CCCC3)cc2C1=O | 102.4
CN(CCCc1cnn(C)c1)C(=O)C1CCOC1 (stereo unspecified) | -24.42
Cc1ocnc1C(=O)N[C@H]1CN(CC2CCC2)C[C@@H]1C(C)C | 16.35
COc1ccc(-n2ccc(C(=O)NCCN3CCCC(C)C3)n2)cc1 (stereo unspecified) | 109.8
C[C@@H](CO)NC(=O)c1ccc2nc(NS(C)(=O)=O)sc2c1 | 93.82
Cc1cccc(N2CC3(COCCN(c4ccncn4)C3)OCC2=O)c1 (stereo unspecified) | -13.92
CNC(=O)[C@H]1C[C@@H]2CN(C(=O)NC(C)C)C[C@H]1O2 | -20.87
COc1cc(NC(=O)c2nc3ccccc3n(C)c2=O)cc(OC)c1 | 112.5
O=C(C1SCCc2sccc21)N1CCN(C2CC2)C(=O)C1 (stereo unspecified) | -5.096
O=C(CCc1cc(Cl)no1)N1CCN(CCn2cncn2)CC1 | -9.479
COCCNC(C)c1ccc(-c2cccnc2)cc1 (stereo unspecified) | -4.646
CC(CN1CCOCC1)NCC1CCN(c2cnn(C)c(=O)c2)CC1 (stereo unspecified) | -0.8467
Cc1cc(NC(=O)NCC(C)O)n(C)n1 (stereo unspecified) | -6.671
COCCNc1ccccc1CNC(=O)C1CCCOC1 (stereo unspecified) | -2.92
Cn1cc(C2CCCN2C(=O)Cn2ccc3ccccc32)cn1 (stereo unspecified) | 10.33
CC(C)(C)C(=O)N1CCC(c2nc(O)cc(-c3ccccn3)n2)CC1 | -20.96
Cn1cc(C[C@H]2[C@@H](O)CCN2C(=O)c2ccc[nH]2)cn1 | -3.734
CN(C)c1ncccc1CNC(=O)NCc1cccs1 | 101
Cc1ccc(CCN2CCCC23Cc2ccccc2CNC3=O)cc1 (stereo unspecified) | 109.3
CC(C)CCn1cc(C(C(=O)O)N2CCC(c3ccncc3)CC2)cn1 (stereo unspecified) | 105.9
CCN(Cc1ccc(Cl)s1)S(=O)(=O)CC | -12.66

Compound | Percent Effect [%]
COc1cccc(CC(=O)N2CC[C@@H](OC)[C@@H]2Cc2cccnc2)c1.O=C(O)C(F)(F)F | 137.5
COC[C@@]12CCO[C@@H]1CCN(Cc1sccc1C)C2.O=C(O)C(F)(F)F | 9.781
CNC(=O)[C@H]1C[C@@H]2CN(S(=O)(=O)c3ccc(C)c(F)c3)C[C@@H]2N1C.O=C(O)C(F)(F)F | -6.907
CCS(=O)(=O)N1CCC[C@]2(C(=O)N(C)C)CN(c3ncccn3)C[C@@H]2C1.O=C(O)C(F)(F)F | -12.08
COCC1CN(Cc2ccc(C)s2)Cc2nnn(C)c21.O=C(O)C(F)(F)F (stereo unspecified) | 106
Cc1cc(C)n(CC2CCCCN2CC(=O)Nc2nncs2)n1 (stereo unspecified) | -4.796
CCCC(C)C(=O)Nc1ccc(OC)nc1N1CCN(C(C)=O)CC1 (stereo unspecified) | -14.17
O=C(c1coc(-c2ccccc2)n1)N1CCCC1 | 6.616
CNC(=O)[C@@H]1C[C@@H](N)CN1Cc1ccc2cccc(OC)c2n1 | -0.1513
Cn1nccc1C1CCN(Cc2cnn(-c3ccccc3)n2)CC1 | -1.945
Cc1nc(CCNc2nc(N(C)C)nc3c2CCCC3)cc(=O)[nH]1 | 13.62
CC(C)N1CCC(Cc2cncc(-c3ccccc3C(=O)O)n2)C1 (stereo unspecified) | 128.5
COCCNC(=O)[C@H]1C[C@@H]2CCN(c3ccccc3)C[C@H]2O1.O=C(O)C(F)(F)F | 88.58
COc1ccc(S(=O)(=O)Nc2cnc(N(C)C)nc2)cc1 | 87.85
Cn1ccnc1CN1CCN(CC(O)c2ccco2)CC1 (stereo unspecified) | 3.847
CNC(=O)CN1CC[C@H]2CN(C(=O)c3cccc(C)c3)C[C@H]2C1.O=C(O)C(F)(F)F | 104.9
O=C(C1CC1)N1C[C@@H](F)[C@@H](OCc2nc3ccccc3[nH]2)C1 | -5.445
CSc1ccc(C(=O)N2CCCC(Nc3ccc(F)cc3)C2)cc1 (stereo unspecified) | -32.55
O=C(c1ccc(F)cc1)N(CCCO)S(=O)(=O)c1cccs1 | 17.63
CSCC(=O)Nc1nccn1Cc1ccc(Br)cc1 | -2.171
CCN1CCOCC2(CCCN(C(=O)c3cccc(O)c3)C2)C1 (stereo unspecified) | 105.1
Cc1ccc2c(c1)c(CNC(=O)C1CCN(C(=O)C3CC3)CC1)nn2C | -8.87

Compound | Percent Effect [%]
COCCCC1(CO)CCCN(CCS(C)(=O)=O)C1 (stereo unspecified) | -5.665
Cc1cnn(CCNCc2cc(=O)n3cc(Cl)ccc3n2)c1 | -2.605
Cc1nc[nH]c1CN(Cc1ccccc1)C1CC(C)(C)NC(C)(C)C1.O=C(O)CC(O)(CC(=O)O)C(=O)O | 106.8
COCCN1C(=O)[C@H]2CC[C@@H]1CN(c1nccc(C)n1)C2 | 1.615
c1ccc2oc(CCCN3CCCC3Cn3cncn3)nc2c1 (stereo unspecified) | -5.809
O=C1[C@H]2CC[C@H](CN(c3ncnc4ccsc34)C2)N1CC1CC1 | 70.25
Cc1cccc(C2CCCN2Cc2nc(N)nc(N(C)C)n2)c1C (stereo unspecified) | 140.3
CNS(=O)(=O)CC(=O)N1CC2(CCCC2)c2c(F)cccc21 | -10.56
O=C(c1cnccn1)N1CCC(Cc2cnc3[nH]ccc3c2)CC1 | 109.1
O=C(NCC1CC1)c1cc2c(s1)CCN2C(=O)c1cccnc1 | 93.16
O=C(Cc1ccccn1)N1CCN(C(=O)c2cccc3[nH]ncc23)CC1 | 0.8571
COCCN(C)C(=O)c1ccccc1-n1cccn1 | 3.962
CC[C@@H](CO)NC(=O)c1cc(COc2ccc(OC)cc2Cl)[nH]n1 | -9.741
Cn1nc2c(cc1=O)CN(CC(=O)NC1CCCCNC1=O)CC2 (stereo unspecified) | 4.736
COc1cc2c(c(OC)c1OC)CCN(CCN1CCCCC1)CC2 | 112.9
Cc1cc(C(=O)N2CCC(c3nccn3Cc3ccccn3)CC2)no1 | -9.373
COc1ccc(-c2cc3nn(CC(N)=O)c(=O)n3c(C)n2)cc1 | 110.8
Cc1occc1C(=O)N1CCc2ncnc(-c3cnn(C)c3)c2CC1 | 2.959
